# In PubChem BioAssay (NCATS):
# Inconclusive results are not listed. The source made the active and inactive calls. The call rests on the fitted dose curve; in most records, active means well fitted inhibition curve with a large enough effect; inconclusive means small, poorly fitted or top-dose-only effect; inactive means flat fitted curve, though single readings scatter.
# Experiment: BET inhibitor-based combinations targeting novel dependencies in MECOM-rearranged (r) AML: AML-194 cell line (AID 2202237; further: nearly all actives have a fitted effect of over 40% in size;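 on viability (% of control): plate controls were vehicle wells for no effect and wells without cells for full effect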)
# Conditions: AML-194 (MECOM-r AML) viability, CellTiter-Glo, 48 h; series mostly up to 46 µM; viability (% of control): at the top concentration
# Source text: Ecotropic viral insertion site 1 (EVI1) is located on chromosome 3q26.2 as part of the MECOM (MDS and EVI1 complex) locus. Under normal hematopoiesis, EVI1 is a regulator of hematopoietic stem cell maintenance and self-renewal and EVI1 levels decrease as the cells differentiate. In approximately 5-10% of de novo acute myeloid leukemia (AML) EVI1 is aberrantly expressed, including Chromosomal inv(3)(q21;q26.2) or t(3;3)(q21;q26.2) alterations (MECOM-r) that account for about 50% of AML with EVI1 overexpression 31. AMLs with high levels of EVI1 have a poor prognosis and an overall survival time averaging between 10-14 months. EVI1 overexpression confers resistance in leukemia cells, highlighting the need to develop new targeted therapies for EVI1 overexpressing AMLs.
# Here, we performed an unbiased chemical drug screening by evaluating the single agent activity of a collection of 2,480 oncology-focused, approved and investigational drugs (NCATS Mechanism Interrogation Plates, MIPE v5.0) against a panel of seven AML cell lines. These included four MECOM-r cell-lines (AML-191, AML-194, UCSD-AML1 and HNT-34) and three non-MECOM-r AMLs (MV4-11, OCI-AML3 and SET-2). Exploiting the mechanistic redundancy built in the library, we identified target-level sensitivities in MECOM-r AML cells and relative activity as compared to other AML subtypes.
# A collection of 2480 mechanistically annotated dugs (MIPE v5.0) was used to screen four 3q26.2 rearranged AML cell lines and three non-3q26.2 rearranged AML cell lines. This library purposely exploits redundancy by including multiple inhibitors of key onco-targets, while simultaneously encompassing mechanistic diversity, targeting more than 800 distinct mechanisms of action. Briefly, cells were seeded in 5 uL of growth media using a Multidrop Combi dispenser into 1536 well white polystyrene tissue culture treated plates (Corning) at a density of 500cells/well. For each cell-line, for each of the 2480 drugs in MIPE v5.0 library, an 11-point dose curve was generated via a 1536 pin-tool. Plates were incubated for 48 hr at standard incubator conditions, covered by a stainless steel gasketed lid to prevent evaporation. Cell viability was determined by luminescence based, Cell Titer Glo assay (Promega). In detail, 3 uL of Cell Titer Glo were added to each well and plates were incubated at room temperature for 15 min with a stainless-steel lid in place. Luminescence readings were taken using a Viewlux (PerkinElmer) with a 2 s exposure time per plate. Compound dose-response curves were normalized to DMSO and empty well controls on each plate. Quantitative drug activity data from dose-response curves was determined utilizing area Under the Curve (AUC) and Z-transformed AUC (Z-AUC, a mean-centering transformation applied to each individual cell-line screened).
# Potency means the concentration at half of the fitted maximal effect.
Compound,Potency,viability (% of control)
Cc1nc2cnc3ccc(C#Cc4cccnc4)cc3c2n1-c1ccc(C(C)(C)C#N)cc1,0.468 µM (active),
COc1nccc(-c2c(-c3ccc(F)cc3)ncn2C2CCC(O)CC2)n1 (stereo not given),,85.1% (inactive)
CN(C(=O)c1ccc(F)cc1C(F)(F)F)C1CCN(c2nnc(-c3ccnn3C)c3ccccc23)CC1,,102% (inactive)
O=C(NNc1ccccc1)c1ccncc1,,111% (inactive)
COc1cccc([C@@H](C)NCCCc2ccccc2Cl)c1,23.5 µM (active),
COc1cc2c(Oc3ccc(NC(=O)C4(C(=O)Nc5ccc(F)cc5)CC4)cc3F)ccnc2cc1OCCCN1CCOCC1,0.59 µM (active),
O=C(CN1C(=O)C2(CCCC2)NC[C@H]1c1cc(F)cc(F)c1)Nc1ccc2c(c1)C[C@@]1(C2)C(=O)Nc2ncccc21,,112% (inactive)
Cc1cc(C)c(/C=C2\C(=O)Nc3ccccc32)[nH]1,,96.9% (inactive)
CCS(=O)(=O)c1cccc(-c2cc(C(=O)NC3CCN(C)CC3)c(C)c3[nH]c4ncc(C)cc4c23)c1,2.63 µM (active),
O=C1C[C@@H](c2ccc(O)cc2)Oc2cc(O)cc(O)c21,,102% (inactive)
CCC(C)(C)C(=O)O[C@H]1C[C@@H](C)C=C2C=C[C@H](C)[C@H](CC[C@@H]3C[C@@H](O)CC(=O)O3)[C@H]21,,90.9% (inactive)
COc1cc2c(Nc3ccc(Br)cc3F)ncnc2cc1OCC1CCN(C)CC1,23.5 µM (active),
CNC(=O)c1nn(C)c2c1C(C)(C)Cc1cnc(Nc3ccc(N4CCN(C)CC4)cc3)nc1-2,1.32 µM (active),
N#CC1(c2cccc(C(=O)Nc3cc(Oc4ccc5nc(NC(=O)C6CC6)sc5n4)ccc3F)c2Cl)CC1,,64.7% (inactive)
O=C1N(c2ccccc2)c2ccccc2C1(Cc1ccncc1)Cc1ccncc1,,105% (inactive)
COCCOc1ccc2c(c1)ncn2-c1ccc2cccc(N3CCC(N)CC3)c2n1,2.35 µM (active),
CCCCOCCOc1nc(-c2ccc(C(=O)O)c(F)c2)sc1C,,94.8% (inactive)
CN(C)C/C=C/C(=O)Nc1ccc(C(=O)Nc2cccc(Nc3ncc(Cl)c(-c4c[nH]c5ccccc45)n3)c2)cc1,0.296 µM (active),
O=C1NC(=O)C(c2cnc3ccccn23)=C1c1cn2c3c(cccc13)CN(C(=O)N1CCOCC1)CC2,2.35 µM (active),
CN[C@@H]1[C@H](O[C@H]2[C@H](O[C@@H]3[C@@H](O)[C@H](O)[C@@H](N=C(N)N)[C@H](O)[C@H]3N=C(N)N)O[C@@H](C)[C@]2(O)C=O)O[C@@H](CO)[C@H](O)[C@H]1O,,96.3% (inactive)

Compound,Potency,viability (% of control)
Nc1cc(C(F)(F)F)c(-c2cc(N3CCOCC3)nc(N3CCOCC3)n2)cn1,1.86 µM (active),
O=C1CCC[C@@H]2[C@H]3CCC[N+]4([O-])CCC[C@@H](CN12)[C@@H]34 (stereo not given in full),,113% (inactive)
Cc1cc(Nc2cc(N3CCN(C)CC3)nc(/C=C/c3ccccc3)n2)n[nH]1,1.18 µM (active),
COC(=O)Nc1nc2ccc(Sc3ccccc3)cc2[nH]1,0.417 µM (active),
CC(=O)OCC(CCn1cnc2cnc(N)nc21)COC(C)=O,,107% (inactive)
CC1(C)CCC(C)(C)c2cc(NC(=O)c3ccc(C(=O)O)cc3)ccc21,,97.2% (inactive)
COc1ccc(Cc2ccc(NC(N)=O)cc2)cc1-c1cccc(Cl)c1,,101% (inactive)
O=c1ncn2nc(Sc3ccc(F)cc3F)ccc2c1-c1c(Cl)cccc1Cl,,96.9% (inactive)
Cc1ccc(C(=O)Nc2ccc(S(=O)(=O)O)c3cc(S(=O)(=O)O)cc(S(=O)(=O)O)c23)cc1NC(=O)c1cccc(NC(=O)Nc2cccc(C(=O)Nc3cc(C(=O)Nc4ccc(S(=O)(=O)O)c5cc(S(=O)(=O)O)cc(S(=O)(=O)O)c45)ccc3C)c2)c1,,114% [at 15.6 µM] (inactive)
CC1(C)Cc2c(-c3ccccc3)c(-c3ccc(Cl)cc3)c(CC(=O)O)n2C1,,104% (inactive)
COc1cc(F)c(C(C)C)cc1-c1ccc(C(F)(F)F)cc1CN1C(=O)O[C@H](c2cc(C(F)(F)F)cc(C(F)(F)F)c2)[C@@H]1C,,101% (inactive)
CNC(=O)c1ccc2cc(C3(O)CCn4cncc43)ccc2c1 (stereo not given),,113% (inactive)
NC(=O)c1noc([C@H](CCCC2CCCCC2)CC(=O)NO)n1,6.61 µM (active),
CN[C@@H](C)[C@H]1[C@H](O)C[C@@]2(C)[C@@H]3CC[C@H]4C(C)(C)[C@@H](NC)CC[C@@]45C[C@@]35CC[C@]12C,,117% [at 8.46 µM] (inactive)
CC(C)COCC(CN(Cc1ccccc1)c1ccccc1)N1CCCC1 (stereo not given),23.5 µM (active),
CNC[C@H](O)c1ccc(O)c(O)c1,,95.9% (inactive)
COc1ccc(-c2coc3cc(O)cc(O)c3c2=O)cc1,,98.7% (inactive)
CCC(C)SSc1ncc[nH]1 (stereo not given),7.42 µM (active),
CC1COc2c(N3CCN(C)CC3)c(F)cc3c(=O)c(C(=O)O)cn1c23 (stereo not given),,112% (inactive)
CS(=O)(=O)c1ccc(Oc2cc(F)cc(C#N)c2)c2c1[C@H](O)C(F)(F)C2,,106% (inactive)
